PubChem BioAssay (NCI)
This is part of a sample that, as a whole, favours compounds with a hit. Of some 79,000 tested, about 15% had one in any assay. Unmarked numbers belong to inactive results. Active and inactive are the calls of the source. Rule as the data show it: active = growth inhibition above about 70%; inactive = the rest.

Experiment: NCI Yeast Anticancer Drug Screen. Data for the cln2 rad14 strain (AID 165);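 also: 0% = growth equal to vehicle treated cultures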
Details: S. cerevisiae cln2 rad14 strain, at 50.0 µM, stronger effect = higher value
How it was run: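 Compounds are applied to the cln2 rad14 yeast strain, and growth is then compared with that of vehicle-treated cultures to give inhibition.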

First: Cn1c2ccccc2c2nnc(NCCCCO)nc21
Second: Oc1ccc2ccccc2c1CN1CCOCC1
The growth inhibition of the first is lower: 24.8% for the first, 27.9% for the second.

Compared with `O=C(c1ccccc1)c1ccc(-c2ccc(O)cc2)cc1`, `O=S(Cc1ccccc1)/C(=C/NC(=S)Nc1ccccc1)c1ccccc1` (stereo unspecified) is higher in growth inhibition: -44.3% for the first, -0.95% for the second.

First: CC(=O)C[n+]1ccc(C)cc1Sc1ccccc1C
Second: COc1ccc2c(Cl)cc(NC(=O)Nc3c(C)cccc3C)nc2c1
The growth inhibition of the first is lower: 4.4% for the first, 6.65% for the second.

Compared with `CC(=O)c1cccs1`, `CC(=O)c1cccc(O)c1` is higher in growth inhibition: -20.1% for the first, 1.1% for the second.

First: Oc1ccc(CCC2CCNc3ccccc32)cc1 (stereo unspecified)
Second: O=C1C=Cc2ccccc2/C1=C/c1[nH]c(=O)[nH]c1O
The growth inhibition of the first is lower: -11.7% for the first, 3.2% for the second.

Going from `O=C(Nc1c(Cl)cc(Cl)cc1Cl)ON=C1CCCCC1` to `C=CCOc1ccc(Cl)cc1Cl`, the growth inhibition falls from 12.9% to 4.6%.

Going from `C/C(=N\N=C(/C)c1cccc([N+](=O)[O-])c1)c1cccc([N+](=O)[O-])c1` to `CC(=O)N(C)N=Nc1ccc(C)cc1`, the growth inhibition rises from -10.3% to 4%.

Compared with `Nc1ccc2c(c1)Cc1cc(N)c(N)cc1-2`, `CCOc1ccc2c(c1)c(C)cc(C)[n+]2CC` is higher in growth inhibition: -18.7% for the first, -7.9% for the second.

Going from `CC(=O)c1cc(O)ccc1O` to `O=Cc1ccc(O)c(O)c1`, the growth inhibition rises from -11.1% to 7.75%.

Going from `CCOC(=O)C(CCC#N)(CCC#N)C(=O)OCC` to `COC(=O)Cc1cc(COC(C)=O)ccc1C`, the growth inhibition falls from -21.3% to -57%.

First: CCOP(=O)(NC(c1ccccc1)c1ccccc1)OCC
Second: CC(c1ccccc1)N1C(=O)CSC1=S (stereo unspecified)
The growth inhibition of the first is lower: 5.55% for the first, 35.8% for the second.

Compared with `CN(C)c1ncnc2c1cnn2C`, `CC(=O)CSc1ncnc2nc[nH]c12` is higher in growth inhibition: -13.6% for the first, -5.5% for the second.

Compared with `O=C1C=C[C@H](O)[C@@]2(CO)O[C@@H]12`, `CCOC(=O)c1c[nH][nH]c1=O` is lower in growth inhibition: -6.1% for the first, -18.2% for the second.

Going from `C1CCc2onc(-c3noc4c3CCCCC4)c2CC1` to `FC(F)(F)c1cc(NC2=NCCN=C(Nc3cc(C(F)(F)F)cc(C(F)(F)F)c3)SS2)cc(C(F)(F)F)c1`, the growth inhibition falls from -1.1% to -2%.

Compared with `CCCCCCCCCCC(=O)CCCCCCCCCC`, `CCOC(=O)c1ccc(Nc2sc(C(=O)c3ccc(Br)cc3)c(N)c2C#N)cc1` is higher in growth inhibition: 16.8% for the first, 20.3% for the second.

In the case of `O=[N+]([O-])c1ccc(-c2nc(N(CCO)CCO)c3ccccc3n2)o1`, the growth inhibition is reported as 72.5% (active).
